Data as given in PubChem BioAssay AID2066 (NMMLSC, 2009).
About 50 (0.02%) of roughly 320,000 compounds were called active. The full list was thinned out, with actives kept by preference. A number with no mark means an inactive call.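 The calls were made as follows: active = GFP response relative to DMSO above a set limit, near screen average plus 3 SD (cut at about 150% in these data); inconclusive = fewer than 70 cells counted for the yeast strain; inactive = the rest.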

experiment: yeast AGP1-GFP level changes, GLN3 branch – cell-based, multiplex flow cytometry, S. cerevisiae, MLPCN library, primary screen (AID 2066); details: 3 h, at 10 µM, stronger effect = higher value, GFP as percent of DMSO wells;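 also: median GFP channel fluorescence of the gated AGP1 strain per well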

Row | Compound | GFP response vs DMSO
1 | O=C1[C@@H]2C(c3cccnc3)=NO[C@@H]2C(=O)N1c1ccc(Cl)cc1Cl | 112%
2 | CC(c1ccccn1)N(C)C(=O)c1ccc2nc(Cc3cccc(Cl)c3)oc2c1 (stereo not given) | 103%
3 | CCn1cc(C(=O)N2CC(C)CC(C)C2)c(=O)c2cc(S(=O)(=O)N3CCCC3)ccc21 (stereo not given) | 93.8%
4 | Nc1nc(NCc2ccccc2)n(-c2ccccc2)n1 | 99.9%
5 | CC1=CC(C)(C)NC(=S)N1NC(=O)c1ccccc1Cl | 109%
6 | Cc1ccc(C)c(NC(=O)CCC(=O)N/N=C2/CC(=O)CC(C)(C)C2)c1 | 96.2%
7 | COc1ccc(C2=NN(C(=O)CSc3nc(=O)n4ccc(C)cc4n3)C(c3ccc(C)cc3)C2)cc1 (stereo not given) | 107%
8 | CCCCn1nc(C(=O)N2CCc3ccccc32)c2ccccc2c1=O | 98.5%
9 | O=C(Nc1nccs1)c1cc(S(=O)(=O)N2CCOCC2)c(Cl)cc1Cl | 100%
10 | Cc1cc(C(F)(F)F)nn1CC(=O)N1CCCC1 | 97.4%
11 | Cc1ccc2cc(C)c(N3CCC(C)CC3)nc2c1 | 108%
12 | COc1ccc(-c2nnc(NC(=O)CS(=O)(=O)c3ccc(Cl)cc3)o2)c(OC)c1 | 100%
13 | O=C(O)c1cccc(S(=O)(=O)N2CC=C(c3ccccc3)CC2)c1 | 101%
14 | Cc1nnc(CN(C)Cc2cn[nH]c2-c2ccc(-c3ccccc3)cc2)o1 | 108%
15 | COc1ccc(S(=O)(=O)N(C)C[C@@H]2Oc3ccc(NS(=O)(=O)c4cn(C)cn4)cc3C(=O)N([C@@H](C)CO)C[C@@H]2C)cc1 | 91.3%
16 | O=C(CSc1cccc[n+]1[O-])NCCCc1ccccc1 | 101%
17 | CCOC(=O)c1ccccc1NC(=O)c1c(N)n(C)c(=O)[nH]c1=O | 87.3%
18 | CCc1ccc(-c2cc3c(=O)n(CC(=O)NCCCN4CCN(Cc5ccccc5)CC4)nc(C)n3n2)cc1 | 102%
19 | O=C1c2ccncc2C(=O)N1C1CCCCC1 | 111%
20 | CN(C)N(C)C(=O)C(O)(c1ccccc1)c1ccccc1 | 109%
21 | N#C/C=C/N1CCN(Cc2ccc3c(c2)OCO3)CC1 | 93%
22 | O=C(Nc1c2c(nn1-c1cccc(Cl)c1)CS(=O)(=O)C2)c1cccs1 | 90.9%
23 | O=C(CN1CCN(S(=O)(=O)c2cc(Cl)ccc2Cl)CC1)c1ccc(O)c(O)c1 | 94.9%

Row | Compound | GFP response vs DMSO
24 | Cc1cc(C)c(OCCN2CC(C)OC(C)C2)c(Br)c1 (stereo not given) | 103%
25 | CCCCN(C(=O)c1ccc2ccccc2c1)c1c(N)n(CCCC)c(=O)[nH]c1=O | 92.5%
26 | Cc1ccc(S(=O)(=O)Nc2ccc3c(c2)C(=O)N([C@H](C)CO)C[C@@H](C)[C@@H](CN(C)C(=O)Nc2cccc4ccccc24)O3)cc1 | 96.4%
27 | COc1ccccc1OCc1ccc(C(=O)NC(C)c2ccccc2)o1 (stereo not given) | 95.8%
28 | Cc1cccc(Nc2nc3c(S(=O)(=O)c4ccccc4)nnn3c3ccccc23)c1C | 224% [may fluoresce green] (active)
29 | Cc1cccc(C)c1NC(=O)C1(N(C(=O)c2ccccn2)c2ccc(O)cc2)CCCCC1 | 97.2%
30 | CC(C)Cc1nnc(NC(=O)CCNC(=O)c2ccccc2Cl)s1 | 105%
31 | COc1cc(NC(=O)CCNC(=O)Cn2ccc3ccccc3c2=O)cc(OC)c1OC | 104%
32 | O=[N+]([O-])c1cc(S(=O)(=O)N2CCCC2)ccc1NN=C1CCCC1 | 102%
33 | Cc1ccc(S(=O)(=O)NC2CCCCCC2)cc1 | 103%
34 | CC(C)COc1ccc(C(=O)NNC(=O)CCC(=O)c2cccs2)cc1 | 107%
35 | O=C(O)C(F)(F)C(NCc1ccccc1)c1ccccc1 (stereo not given) | 102%
36 | COc1ccc(CCNC2=CC(=O)CC(C)(C)C2)cc1 | 111%
37 | CC(C)C[C@H](NC(=O)NCCc1ccc(Cl)cc1)C(=O)O | 99.6%
38 | CC(C)N1C(=O)N(c2ccccc2)C(C)(O)CC1(C)C (stereo not given) | 99.2%
39 | Cc1nn2cc(-c3ccc(Cl)cc3)cnc2c1Br | 102%
40 | Cc1cccc(OCC(=O)OCC(=O)Nc2ccc(Cl)cn2)c1 | 106%
41 | COC(=O)c1cc(NC(=O)c2cc(C(C)(C)C)nn2Cc2cccc(C)c2)ccc1N1CCOCC1 | 97%
42 | Cc1ccc(Oc2cc(NC(=O)CCCn3nc(C)c([N+](=O)[O-])c3C)cc([N+](=O)[O-])c2)cc1 | 95.5%
43 | CCN1C(=O)N[C@@H](c2ccccc2)[C@H](C(C)=O)[C@H]1C | 81.1%
44 | C=CCC(C(=O)c1ccccc1)[N+](C)(C)CC=C (stereo not given) | 96.9%
45 | Cc1ccc(S(=O)(=O)c2nnn3c2nc(N2CCN(c4ccccn4)CC2)c2ccccc23)cc1 | 97.1%
46 | COc1cc(C)ccc1OCC(=O)OCC(=O)c1ccc[nH]1 | 100%

Row | Compound | GFP response vs DMSO
47 | CCN(CC)CCNS(=O)(=O)c1ccc(/C=C/C(=O)O)cc1 | 98.4%
48 | Cc1ccc(NC(=O)Cn2cccc2C2=NC(c3ccccc3)CO2)c(C)c1 (stereo not given) | 103%
49 | CC1(C)C(=O)C2(CCCCC2)C(=O)OC1c1cccs1 (stereo not given) | 103%
50 | O=C(Nc1ccc(S(=O)(=O)N2CCCCCC2)cc1)c1c(F)cccc1F | 93.4%
51 | CCOc1ccc(S(=O)(=O)N2CCC(C(=O)NCC(=O)Nc3cccc(Cl)c3C)CC2)cc1 | 93.8%
52 | Cc1oc(C(N)=O)cc1COc1ccc(C(N)=O)cc1 | 101%
53 | Cc1nn(Cc2ccccc2)c(C)c1C(=O)N1CCN(CC(=O)Nc2ccccc2Cl)CC1 | 99.8%
54 | COc1ccc(-c2cc(C(F)(F)F)nc(S(C)(=O)=O)n2)cc1OC | 106%
55 | CC1(C)NC(=O)N(CC(=O)N2CCN(S(=O)(=O)c3ccccc3F)CC2)C1=O | 95.5%
56 | COC(c1ccccc1)(c1ccccc1)C(Oc1nc(C)cc(C)n1)C(=O)O (stereo not given) | 98.3%
57 | CC1=CC=CN2C1=NC(=O)CC2(C)C(=O)N(CC(=O)NC1CCCC1)c1ccccc1C (stereo not given) | 99.9%
58 | Cc1ccc(C(=O)CN2C(=O)NC3(CCOc4ccccc43)C2=O)s1 (stereo not given) | 102%
59 | Cc1ccc(C(c2nnnn2CS(=O)(=O)c2ccc(C)cc2)N2CCC(C)CC2)cc1 (stereo not given) | 91.3%
60 | Cc1ccc(C(=O)Nc2ccn(C)n2)cc1 | 102%
61 | CCC(C)(C)NC(=O)C(c1ccc(O)cc1)N(Cc1ccco1)C(=O)CCC(=O)Nc1ccccn1 (stereo not given) | 100%
62 | Cc1ccc(C)c(C(=O)COC(=O)Cn2[nH]c(=O)c3ccccc3c2=O)c1 | 101%
63 | COc1ccc(C(C)(C)C)cc1NC(=O)CCN1C(=O)C2CCCCC2C1=O (stereo not given) | 112%
64 | COc1ccccc1NC(=O)C1=C(C)Nc2nc3ccccc3n2C1c1cccs1 (stereo not given) | 97.6%
65 | CS(=O)(=O)Nc1ccccc1C(=O)OCC(=O)NC1CC1 | 106%
66 | CC(=O)Nc1ccc(S(=O)(=O)NCC(=O)OCC(=O)c2ccc[nH]2)cc1 | 107%
67 | N/C(=N\OC(=O)CC1CCCCC1)c1ccccc1 | 93.2%
68 | CCN(CC)CCCNC(=O)c1c(O)c2cc(F)cc3c2n(c1=O)C(C)CC3 (stereo not given) | 88.3%
69 | O=C1c2ccccc2C(=O)N1CC1c2ccccc2CCN1S(=O)(=O)c1ccccc1 (stereo not given) | 96.4%

Row | Compound | GFP response vs DMSO
70 | NC(=O)C1CC=CCC1C(=O)OCC(Cl)=C(Cl)Cl (stereo not given) | 105%
71 | Cc1cc(C)nc(N2C(=O)CC(Cc3ccccc3)C2=O)n1 (stereo not given) | 112%
72 | Cc1noc(C)c1CSCC(=O)N(CCC(C)C)c1c(N)n(Cc2ccccc2)c(=O)[nH]c1=O | 102%
73 | COc1cc(C(=O)OCC(=O)N(CC(C)C)C2CCS(=O)(=O)C2)ccc1OCC(C)C (stereo not given) | 103%
74 | O=C(CCc1[nH]c2ccccc2c1Sc1ccccc1)N(CCO)CCO | 99.2%
75 | Cn1nnnc1SCC(=O)Nc1cccc(S(=O)(=O)N2CCCCC2)c1 | 77.3%
76 | CC(C)c1ccc(NC(=O)CCN2C(=O)c3ccc([N+](=O)[O-])cc3C2=O)cc1 | 111%
77 | Cn1nccc1C(=O)NC1CCCc2c1cnn2-c1ccc(F)cc1F (stereo not given) | 95.7%
78 | CC1CN(C(=O)c2ccc([N+](=O)[O-])s2)CC(C)O1 (stereo not given) | 94.7%
79 | CCOc1ccc(N2C(=O)CSC2=NC#N)cc1 | 88.3%
80 | Cc1ccccc1OCC(=O)NNC(=O)c1ccc(-n2cncn2)c([N+](=O)[O-])c1 | 106%
81 | CCOc1ncccc1C(=O)OCC(=O)Nc1cccc(S(=O)(=O)N2CCCCCC2)c1 | 100%
82 | CCOC(=O)C1C(=O)NCC1c1ccccc1 (stereo not given) | 109%
83 | CCN1/C(=C\c2ccc3ccccc3[n+]2CC)Sc2cc(C)ccc21 | 189% [may fluoresce green] (active)
84 | O=C(OCC(=O)N1CCN(C(=O)c2ccco2)CC1)c1ccc(Cl)c(Cl)c1 | 103%
85 | Cc1cc(C)c(NC(=S)N2CCCC2C(=O)O)c(C)c1 (stereo not given) | 102%
86 | CC(C)(C)c1ccc(C(=O)N2CCN(CCNC(=O)C(=O)Nc3ccc(F)cc3)CC2)cc1 | 100%
87 | Cc1ccc(S(=O)(=O)NCC(=O)N(CC(=O)NCC2CCCO2)c2cccc(F)c2)cc1 (stereo not given) | 114%
88 | Cn1cccc1C(=O)OCC(=O)c1ccc(Br)s1 | 100%
89 | C/C=C/c1ccc(OCC(=O)NNC(=O)CN(C)S(=O)(=O)c2ccc(C)cc2)c(OC)c1 | 91.6%
90 | CCC(C)n1c(-c2cc(OC)c(OC)c(OC)c2)nc2nc3ccccc3nc21 (stereo not given) | 101%
